# Experimental data from the supplement of paper PMC10849652.
# About 8,800 targets were measured; listed, in parts, are those with a hit and a random draw of the rest. About 0.5% of all pairs of compound and target were hits. A number with no mark means an inactive call.
# How the values were obtained:
# Assay in all cases: log2 fold change, soluble protein after heating vs DMSO (PISA); higher = thermal stabilisation; K562 lysate, 10 uM; active = over 0.2 and 3.5 SD of the protein, either way, in both replicates (recomputed)
# [1] = compound: C#Cc1cccc(Nc2ncnc3cc(OCCOC)c(OCCOC)cc23)c1 [erlotinib]
# In short: (§1)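 K562 pellets were dounce-homogenised in PBS pH 7.4 containing 1 mM MgCl2, and the crude extract, at 1 mg/mL protein, was exposed to 10 μM compound for 30 min. Aliquots were heated for 3 min across 48°C-58°C, pooled, brought to 0.5% NP-40 at 4°C and spun at 21,000xg for 90 min, with the supernatant taken as soluble protein. TMTpro 16plex LC-MS/MS with equalised channel sums quantified that protein. Values are log-two fold changes in thermal stability relative to solvent controls, taken from duplicates.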
# [2] = compound: C/C(=N\NC(=O)C1=CC(=CC=C1)S(=O)(=O)N2CCOCC2)/C3=C(C=CC(=C3)Cl)O
# In short: as §1
# [3] = compound: C1=CC(=CC=C1C2=NC3=C(N2)C=C(C=C3)C(=O)N)OC4=CC=C(C=C4)Cl
# In short: as §1
# [4] = compound: C1=CC2=C(C=CC(=C2)/C=C\3/C(=O)NC(=NCC4=CC=CS4)S3)N=C1
# In short: as §1
# [5] = compound: C1=CC2=NC=CN=C2C=C1/C=C/3\C(=O)NC(=O)S3
# In short: as §1
# [6] = compound: C1=CC=C(C=C1)C2=NC(=C(N2)C3=CC=NC=C3)C4=CC(=C(C=C4)Cl)O
# In short: as §1
# [7] = compound: C1=CC=C2C(=C1)C3=NNC4=CC=CC(=C43)C2=O
# In short: as §1
# [8] = compound: C1CCN(C1)C(=O)NC2=CC=CC(=C2)NC3=NC=C(C(=N3)NCCC4=CN=CN4)Br
# In short: as §1
# [9] = compound: C1CN(CCC1(CC2=CC=C(C=C2)Cl)N)C3=NC=NC4=C3C=CN4
# In short: as §1
# [10] = compound: C1COCCN1CCN2C3=CC=CC=C3N=C2NC(=O)C4=CC(=CC=C4)[N+](=O)[O-] [IRAK-1-4 Inhibitor I]
# In short: as §1
# UniProt O95319, sequence (O95319 whole entry, looked up): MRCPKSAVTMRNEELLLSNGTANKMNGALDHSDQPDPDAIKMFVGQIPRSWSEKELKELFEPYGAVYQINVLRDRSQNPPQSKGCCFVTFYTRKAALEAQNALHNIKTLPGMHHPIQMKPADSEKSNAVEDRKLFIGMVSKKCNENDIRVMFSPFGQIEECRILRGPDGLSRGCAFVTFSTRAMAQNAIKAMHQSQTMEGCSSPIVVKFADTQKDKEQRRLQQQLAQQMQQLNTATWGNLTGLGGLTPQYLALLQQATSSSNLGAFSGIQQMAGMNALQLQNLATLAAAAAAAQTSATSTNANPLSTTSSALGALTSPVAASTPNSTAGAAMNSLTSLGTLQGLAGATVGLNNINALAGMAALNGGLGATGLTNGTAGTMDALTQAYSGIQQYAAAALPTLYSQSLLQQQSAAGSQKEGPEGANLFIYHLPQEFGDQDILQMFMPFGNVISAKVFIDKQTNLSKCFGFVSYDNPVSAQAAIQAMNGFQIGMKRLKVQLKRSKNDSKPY
# UniProt Q96SZ6, sequence (Q96SZ6 whole entry, looked up): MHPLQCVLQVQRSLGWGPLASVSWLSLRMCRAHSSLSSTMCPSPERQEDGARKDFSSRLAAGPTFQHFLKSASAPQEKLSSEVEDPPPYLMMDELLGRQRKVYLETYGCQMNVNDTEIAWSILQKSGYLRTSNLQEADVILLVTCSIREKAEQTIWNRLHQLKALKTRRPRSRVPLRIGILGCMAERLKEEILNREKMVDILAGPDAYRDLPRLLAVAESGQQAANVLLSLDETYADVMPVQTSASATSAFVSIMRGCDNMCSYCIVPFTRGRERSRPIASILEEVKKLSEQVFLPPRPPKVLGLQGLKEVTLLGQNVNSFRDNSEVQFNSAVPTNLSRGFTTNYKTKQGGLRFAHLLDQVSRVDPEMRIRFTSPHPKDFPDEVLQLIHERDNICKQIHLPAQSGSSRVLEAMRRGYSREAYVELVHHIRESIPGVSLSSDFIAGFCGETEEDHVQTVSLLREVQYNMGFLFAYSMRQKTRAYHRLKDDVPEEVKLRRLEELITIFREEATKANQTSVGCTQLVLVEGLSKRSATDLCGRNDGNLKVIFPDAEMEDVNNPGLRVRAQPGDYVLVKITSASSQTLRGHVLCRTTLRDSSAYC
# UniProt Q9Y6H1, sequence (Q9Y6H1 whole entry, looked up): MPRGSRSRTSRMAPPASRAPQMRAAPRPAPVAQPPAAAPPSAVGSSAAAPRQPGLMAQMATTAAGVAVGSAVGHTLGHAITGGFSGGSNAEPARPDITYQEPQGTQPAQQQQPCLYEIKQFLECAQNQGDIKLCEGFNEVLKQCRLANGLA
# UniProt P51946, sequence (P51946 whole entry, looked up): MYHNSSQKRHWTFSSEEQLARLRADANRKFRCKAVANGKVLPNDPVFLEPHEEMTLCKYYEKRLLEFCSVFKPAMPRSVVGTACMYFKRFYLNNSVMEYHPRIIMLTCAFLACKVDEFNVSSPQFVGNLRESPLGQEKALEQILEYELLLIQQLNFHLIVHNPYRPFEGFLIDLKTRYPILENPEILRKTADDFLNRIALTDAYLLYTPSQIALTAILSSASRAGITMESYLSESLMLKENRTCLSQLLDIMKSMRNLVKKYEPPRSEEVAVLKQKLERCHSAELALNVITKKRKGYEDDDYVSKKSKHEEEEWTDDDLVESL
# UniProt O14981, sequence (O14981 whole entry, looked up): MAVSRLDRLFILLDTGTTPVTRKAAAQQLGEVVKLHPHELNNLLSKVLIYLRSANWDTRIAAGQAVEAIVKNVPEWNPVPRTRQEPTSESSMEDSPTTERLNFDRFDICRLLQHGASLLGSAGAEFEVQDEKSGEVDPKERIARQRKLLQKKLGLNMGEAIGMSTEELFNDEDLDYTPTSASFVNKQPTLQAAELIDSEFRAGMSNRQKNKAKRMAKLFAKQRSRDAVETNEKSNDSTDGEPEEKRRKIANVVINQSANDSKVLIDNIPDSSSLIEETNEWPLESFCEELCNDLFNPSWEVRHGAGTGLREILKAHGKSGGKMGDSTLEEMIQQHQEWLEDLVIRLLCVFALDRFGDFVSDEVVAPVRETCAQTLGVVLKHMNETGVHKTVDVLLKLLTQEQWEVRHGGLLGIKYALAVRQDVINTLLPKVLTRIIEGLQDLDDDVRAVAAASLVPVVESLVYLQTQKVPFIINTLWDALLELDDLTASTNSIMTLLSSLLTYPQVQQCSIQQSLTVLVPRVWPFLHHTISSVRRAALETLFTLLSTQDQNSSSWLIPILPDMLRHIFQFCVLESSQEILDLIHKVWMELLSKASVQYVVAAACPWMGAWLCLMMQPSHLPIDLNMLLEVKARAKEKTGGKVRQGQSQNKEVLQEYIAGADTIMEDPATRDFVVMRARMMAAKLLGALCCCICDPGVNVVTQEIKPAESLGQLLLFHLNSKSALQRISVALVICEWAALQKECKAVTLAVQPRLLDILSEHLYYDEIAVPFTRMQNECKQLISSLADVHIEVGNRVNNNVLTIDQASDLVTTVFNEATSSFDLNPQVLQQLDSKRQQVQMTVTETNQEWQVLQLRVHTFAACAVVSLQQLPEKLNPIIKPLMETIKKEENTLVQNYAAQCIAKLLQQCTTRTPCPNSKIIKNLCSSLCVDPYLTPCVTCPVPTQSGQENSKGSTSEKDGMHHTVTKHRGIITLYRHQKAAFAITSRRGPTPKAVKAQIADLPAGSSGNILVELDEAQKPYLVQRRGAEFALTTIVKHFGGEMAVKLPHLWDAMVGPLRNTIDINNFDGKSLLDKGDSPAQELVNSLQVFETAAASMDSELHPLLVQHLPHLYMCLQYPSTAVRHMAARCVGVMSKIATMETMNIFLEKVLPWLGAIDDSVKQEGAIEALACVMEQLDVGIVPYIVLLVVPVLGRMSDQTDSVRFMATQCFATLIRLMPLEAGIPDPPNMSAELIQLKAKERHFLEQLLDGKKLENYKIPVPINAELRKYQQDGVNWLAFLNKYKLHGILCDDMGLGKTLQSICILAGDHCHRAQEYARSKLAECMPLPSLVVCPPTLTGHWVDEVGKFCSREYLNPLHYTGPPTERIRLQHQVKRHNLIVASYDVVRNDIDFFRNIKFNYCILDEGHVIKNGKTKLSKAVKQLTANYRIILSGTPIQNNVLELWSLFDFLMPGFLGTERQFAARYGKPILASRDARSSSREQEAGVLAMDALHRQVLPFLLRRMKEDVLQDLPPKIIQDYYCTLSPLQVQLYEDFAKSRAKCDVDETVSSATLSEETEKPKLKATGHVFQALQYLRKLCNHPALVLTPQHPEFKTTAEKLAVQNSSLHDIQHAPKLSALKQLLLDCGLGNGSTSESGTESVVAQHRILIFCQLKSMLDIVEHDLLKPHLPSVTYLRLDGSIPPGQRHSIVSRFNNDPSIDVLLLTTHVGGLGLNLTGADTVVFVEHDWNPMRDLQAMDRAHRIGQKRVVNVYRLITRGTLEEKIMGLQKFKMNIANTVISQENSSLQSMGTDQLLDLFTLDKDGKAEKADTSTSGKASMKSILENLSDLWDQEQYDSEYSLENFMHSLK
# UniProt Q8ND76, sequence (Q8ND76 whole entry, looked up): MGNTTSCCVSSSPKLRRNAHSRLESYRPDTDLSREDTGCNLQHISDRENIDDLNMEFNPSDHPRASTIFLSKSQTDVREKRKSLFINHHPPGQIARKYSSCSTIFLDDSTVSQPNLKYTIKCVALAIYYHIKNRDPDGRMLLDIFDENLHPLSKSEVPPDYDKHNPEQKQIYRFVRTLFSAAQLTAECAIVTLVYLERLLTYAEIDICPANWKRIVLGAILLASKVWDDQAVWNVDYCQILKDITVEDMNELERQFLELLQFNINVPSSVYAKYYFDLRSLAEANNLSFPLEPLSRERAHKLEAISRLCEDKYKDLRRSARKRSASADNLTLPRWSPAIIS
# UniProt Q9Y4P1, sequence (Q9Y4P1 whole entry, looked up): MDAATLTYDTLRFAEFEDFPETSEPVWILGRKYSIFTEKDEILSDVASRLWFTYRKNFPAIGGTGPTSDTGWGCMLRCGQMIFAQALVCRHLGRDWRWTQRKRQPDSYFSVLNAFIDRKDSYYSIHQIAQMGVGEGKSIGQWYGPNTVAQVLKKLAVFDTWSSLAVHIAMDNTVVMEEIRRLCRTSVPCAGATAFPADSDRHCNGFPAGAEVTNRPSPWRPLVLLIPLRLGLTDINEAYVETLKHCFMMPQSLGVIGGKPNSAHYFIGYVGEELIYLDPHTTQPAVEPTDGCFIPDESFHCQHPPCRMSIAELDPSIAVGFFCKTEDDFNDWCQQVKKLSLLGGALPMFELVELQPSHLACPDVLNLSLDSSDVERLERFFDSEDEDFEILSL
# UniProt O75794, sequence (O75794 whole entry, looked up): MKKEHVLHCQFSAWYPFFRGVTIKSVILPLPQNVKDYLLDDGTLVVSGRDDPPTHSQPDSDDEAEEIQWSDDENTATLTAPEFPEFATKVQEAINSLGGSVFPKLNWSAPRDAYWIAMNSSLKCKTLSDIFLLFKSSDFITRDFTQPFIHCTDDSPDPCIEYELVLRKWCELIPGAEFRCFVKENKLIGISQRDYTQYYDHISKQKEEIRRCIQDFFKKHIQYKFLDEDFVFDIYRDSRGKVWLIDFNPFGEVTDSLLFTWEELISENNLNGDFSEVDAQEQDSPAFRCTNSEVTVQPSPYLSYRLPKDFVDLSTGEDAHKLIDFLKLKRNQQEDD
# UniProt P18859, sequence (P18859 whole entry, looked up): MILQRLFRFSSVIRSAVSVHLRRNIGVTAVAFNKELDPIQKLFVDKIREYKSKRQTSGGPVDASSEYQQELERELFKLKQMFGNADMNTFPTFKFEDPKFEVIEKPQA
# UniProt Q8WUX2, sequence (Q8WUX2 whole entry, looked up): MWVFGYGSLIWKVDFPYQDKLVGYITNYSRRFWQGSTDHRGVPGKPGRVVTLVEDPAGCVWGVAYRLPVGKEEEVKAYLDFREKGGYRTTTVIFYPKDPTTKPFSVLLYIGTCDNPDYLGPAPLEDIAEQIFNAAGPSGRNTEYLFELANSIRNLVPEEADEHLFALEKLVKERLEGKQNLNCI
Target,log2 fold change [1],log2 fold change [2],log2 fold change [3],log2 fold change [4],log2 fold change [5],log2 fold change [6],log2 fold change [7],log2 fold change [8],log2 fold change [9],log2 fold change [10]
CARD9 (UniProt Q9H257),0.035,-0.024,-0.029,-0.02,-0.024,-0.009,0.033,0.015,-0.003,0.017
CCNY (UniProt Q8ND76),-0.082,-0.033,0.041,-0.037,0.052,0,0.168,-0.016,-0.032,0.063
CCNB2 (UniProt O95067),0.037,0.038,0.075,-0.061,-0.008,0.008,-0.125,-0.02,0.027,0.033
ATXN2 (UniProt F8WB05),0.073,-0.082,0.09,-0.191,-0.063,-0.011,-0.083,-0.036,0.055,-0.157
CDK5RAP1 (UniProt Q96SZ6),-0.059,0.007,-0.029,0.005,-0.392 (active),0.043,0.016,-0.016,0.041,-0.018
CCDC85B (UniProt Q15834),-0.126,0.22,-0.066,-0.022,-0.001,-0.058,0.015,-0.361,-0.203,0.011
CHCHD2 (UniProt Q9Y6H1),-0.068,-0.03,-0.086,0.033,-0.024,0.027,0.092,0.009,0.057,-0.005
AURKAIP1 (UniProt Q9NWT8),-0.062,-0.093,0.046,-0.031,-0.019,0.432 (active),0.025,-0.032,0.064,0.095
C8orf37 (UniProt Q96NL8),-0.006,-0.174,0.029,-0.064,0.005,0.001,0.037,-0.067,0.007,-0.047
CAMLG (UniProt P49069),-0.002,0.05,-0.013,0.004,-0.001,0.035,-0.033,0.029,-0.028,-0.025
C18orf25 isoform 2 (UniProt Q96B23),0.031,0.098,-0.059,-0.002,0.185,0.055,-0.011,-0.01,-0.063,0.003
CASP3 (UniProt P42574),-0.002,-0.02,0.044,-0.001,0.034,0.02,-0.042,0.011,0.039,-0.007
CEP152 (UniProt O94986),-0.011,-0.043,0.142,-0.1,0.139,0.099,0.123,-0.07,0.073,0.086
CD63 (UniProt P08962),-0.042,0.026,-0.031,0.047,0.057,-0.114,-0.038,0.018,-0.016,0.066
BTAF1 (UniProt O14981),0.044,-0.035,-0.01,-0.002,-0.003,0.002,0.002,-0.017,0.022,-0.034
CCNH (UniProt P51946),0.018,-0.018,0.074,-0.055,-0.029,0,-0.021,-0.047,0.012,-0.005
C12orf45 (UniProt Q8N5I9),-0.038,-0.113,0.027,0.009,-0.037,0.009,0.009,-0.018,0.009,-0.002
BSDC1 (UniProt Q9NW68),-0.002,0.01,-0.039,0.046,-0.025,-0.024,0.036,-0.029,0,0.059
CHAC2 (UniProt Q8WUX2),0.019,0.097,0.049,0.022,-0.023,0.055,-0.012,0.032,0.044,-0.038
CDC123 (UniProt O75794),0.013,-0.02,-0.011,-0.006,-0.06,-0.006,0.013,0,-0.004,-0.025
ATP5PF isoform 2 (UniProt P18859),0.063,0.107,-0.021,0.011,0.017,0.05,-0.01,-0.003,0.09,-0.026
ATG4B (UniProt Q9Y4P1),0.012,0.002,-0.022,-0.024,0.028,-0.019,-0.007,0.008,-0.004,0.019
BNIP1 (UniProt Q12981),-0.028,0.05,-0.048,-0.011,-0.026,0.071,-0.009,0.002,0.018,-0.004
CAPN15 (UniProt O75808),0.01,0.187,-0.011,-0.028,-0.104,-0.05,0.026,0.019,0.031,0.01
CELF2 isoform 3 (UniProt O95319),-0.111,-0.041,-0.041,-0.004,-0.024,0.007,-0.012,-0.053,0.041,-0.029
ATG13 isoform 2 (UniProt O75143),0.019,-0.055,-0.033,0.021,-0.001,-0.004,0.02,-0.031,0.019,0.006
BUB1B isoform 3 (UniProt O60566),0.019,0.013,-0.002,-0.026,0.01,0.021,-0.039,-0.031,-0.008,-0.016
CAMK2G isoform 8 (UniProt Q13555),0.009,-0.193,0.027,-0.094,0.018,-0.027,0.116,0.026,0.044,0.036
CELF1 isoform 4 (UniProt Q92879),-0.101,-0.039,0.013,0.055,0,-0.031,-0.03,-0.002,-0.043,-0.045
ATG7 (UniProt O95352),0.03,0.113,0.035,0.001,0.015,-0.003,-0.06,-0.028,0.032,0.017
